# Screens as filed in PubChem BioAssay.
# An excerpt weighted towards active compounds, which were near 4.1% of everything screened.
# Mtb FBA inh: inhibitors of M. tuberculosis fructose-bisphosphate aldolase. P9WQA3. purified M. tuberculosis FBA, fluorescence read-out. inhibition, % at 1 µM. 360,000 compounds, 2.3% hits. AID 588726
# RecA intein inh: Mtb RecA intein splicing inhibition. P9WHJ3. 290,000 compounds, 0.75% hits. inhibition, % (no concentration beside the values). cell-free RecA intein splicing, fluorescence. AID 2221; in the data active = inhibition above about 30%
# Rv3671c protease: Rv3671c (M. tuberculosis) protease inhibition; P9WHR9; inhibition, % at 5.96 µM; 320,000 compounds, 0.048% hits; AID 2606; in the data active = inhibition above about 38%;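 also: extracellular domain of Rv3671c used as enzyme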
# Target sequence (P9WHR9 whole entry, looked up, the tested form may be a part): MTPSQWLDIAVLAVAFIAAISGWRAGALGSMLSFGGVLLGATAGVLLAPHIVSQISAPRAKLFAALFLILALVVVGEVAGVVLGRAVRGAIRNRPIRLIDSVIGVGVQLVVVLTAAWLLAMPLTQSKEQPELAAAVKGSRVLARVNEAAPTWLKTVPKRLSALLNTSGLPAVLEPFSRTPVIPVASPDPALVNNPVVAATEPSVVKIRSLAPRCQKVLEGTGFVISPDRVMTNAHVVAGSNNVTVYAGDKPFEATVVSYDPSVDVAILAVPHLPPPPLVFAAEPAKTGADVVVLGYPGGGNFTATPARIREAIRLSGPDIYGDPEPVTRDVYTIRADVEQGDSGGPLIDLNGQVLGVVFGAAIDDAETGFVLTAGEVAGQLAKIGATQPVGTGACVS
# GDH-TPI counter-1: counter-screen for M. tuberculosis FBA inhibitors: GDH-TPI coupled enzymes; inhibition, % at 4.8 µM; GDH-TPI coupled enzyme counterscreen, NADH absorbance; 360,000 compounds, 1.2% hits; in the data active = inhibition above about 30%
# Mtb UGM inh: Mtb UDP-galactopyranose mutase inhibition. P9WIQ1. purified UGM, fluorescence polarization probe displacement. inhibition, % at 10 µM. 320,000 compounds, 0.06% hits. AID 504406; in the data active = inhibition above about 10%, passing the limit was not always enough
# Vc quorum ag: inducers of Vibrio cholerae quorum light production without autoinducers. V. cholerae BH1578 lux reporter, luminescence, 6 h. activation, % at 18.7 µM. 350,000 compounds, 0.16% hits. AID 588436; in the data active = activation mostly above about 9.7%, no sharp cut-off
# Mtb FBA confirm: confirmation of M. tuberculosis fructose-bisphosphate aldolase inhibitors; shares compounds with Mtb FBA inh; purified M. tuberculosis FBA, fluorescence read-out; inhibition, % at 1 µM; 5,600 compounds, 78% hits; AID 651616
# GDH-TPI counter-2: inhibits GDH-TPI coupling enzymes, flagging Mtb FBA hits. shares compounds with Mtb FBA inh. GDH-TPI coupled enzyme counterscreen, fluorescence. inhibition, % at 1 µM. 5,600 compounds, 81% hits; in the data active = inhibition above about 10%
# GDH-TPI DR: counter-screen for M. tuberculosis FBA inhibitors: GDH-TPI dose response | shares compounds with Mtb FBA inh | GDH-TPI coupled enzyme assay, fluorescence, artifact counterscreen | IC50, µM | 170 compounds, 79% hits; call rule not given here
# A number is an active result; – = inactive; · = not tested or not shown; + = active, no number; ! = not confirmed by another sample. Rule as the data show it, unless noted: active = inhibition above about 27%; inactive = the rest.
SMILES,Mtb FBA inh,RecA intein inh,Rv3671c protease,GDH-TPI counter-1,Mtb UGM inh,Vc quorum ag,Mtb FBA confirm,GDH-TPI counter-2,others
CCOC(=O)c1cc(=O)n(Cc2ccccc2C)c2ccccc12,–,–,–,–,–,–,·,·,
CN(C)c1ccc(C=c2c3ccccc3n3c2cc(-c2ccccc2)[n+]3C)cc1,–,·,·,–,·,–,·,·,
COC(=O)c1oc2ccc(Cl)cc2c1N,67,–,–,–,–,–,–,–,
COc1ccc(C(=O)CSc2nnc(CNC(=O)c3ccccc3)n2C)cc1,–,–,–,–,–,–,·,·,
O=C(N/N=C/c1cccc(O)c1)NC1CCCCC1,–,–,–,–,–,–,·,·,
c1cnn2c(-c3ccc4c(c3)CCO4)cnc2c1,–,·,·,–,·,–,·,·,
CCCn1c(CCC(=O)O)ccc1-c1ccc(OC)cc1,30,–,–,–,–,–,+,+,
CN1c2ccccc2N(C)C1(C)c1cccc2ccccc12,–,–,–,–,–,–,·,·,
CCOC(=O)CN1N=C(/C=C/c2ccc(C(C)C)cc2)CCC1=O,–,–,–,–,–,–,·,·,
C[C@H](CO)N1C[C@H](C)[C@@H](CN(C)C(=O)NC2CCCCC2)Oc2ccc(NC(=O)CCC(F)(F)F)cc2C1=O,76,·,–,–,–,–,–,–,
COc1ccc(/C=C2\CCn3c2nc2ccccc2c3=O)cc1OC,–,·,–,–,–,–,·,·,
COc1cc2[nH]c3c(=O)n(CCN(C(C)C)C(C)C)cnc3c2cc1OC,55,–,–,–,–,–,–,–,
Cc1ccc2nc(-c3ccc(NC(=O)CN(c4ccccc4C)S(C)(=O)=O)cc3)sc2c1,90,–,–,–,–,–,+,+,
Cc1ccc(-c2nc3ncccc3o2)cc1NC(=O)CC(C)C,30,–,–,–,–,–,–,–,
Cc1ccc2nc(-c3ccc(NC(=S)NCC(C)(C)CN(C)C)cc3)sc2c1,77,·,·,–,·,–,69,53,
O=[N+]([O-])c1ccc(Nc2c3ccccc3nc3ccccc23)cc1,51,–,·,–,·,–,101,84,
COc1cc(OC)cc(C(=O)NC2CCCN(Cc3ccc(Cl)cc3)C2)c1 (stereo unspecified),–,–,–,–,–,–,·,·,
Cc1ccc(N2CC(=O)N(NC(=O)c3sc4nc(C)cc(C)c4c3N)CC2=O)cc1,48.0,–,–,–,–,–,59.2,46.7,
CCOc1ccc(-c2cc(C(=O)NCCCn3ccnc3)c3ccccc3n2)cc1,33,–,–,–,–,–,43,33,
COc1ccc(-c2nc3c(-c4ccc(F)cc4)cnn3cc2C)cc1F,–,–,–,–,–,–,·,·,
COc1ccc2oc(C(=O)OCC(=O)NC3(C#N)CCCC3)c(C)c2c1,34.7,–,–,–,–,–,+,+,
COc1cc2c(cc1OC)C(C)N(C(=O)c1cc3c(s1)-c1c(C)cccc1OC3)CC2 (stereo unspecified),30.6,–,–,–,–,–,138.6,97.0,
CCCc1cc(=O)oc2cc(C)cc(OC(C)C(=O)NCc3ccncc3)c12 (stereo unspecified),58,–,–,–,–,–,+,+,
Cc1ccccc1N(C(=O)c1snc(C(N)=O)c1N)C(C)C(=O)NC1CCCCC1 (stereo unspecified),32,–,–,–,–,–,54,37,
CCCc1c(C(=O)N/N=C/c2c[nH]c3ccccc23)nnn1-c1nonc1N,–,·,·,–,·,–,·,·,
O=C(CSc1nc(=O)n(CCN2CCOCC2)c2c1CCC2)Nc1ccc(OC(F)(F)F)cc1,–,–,–,–,–,–,·,·,
COCCOCCn1c(/C=C/c2ccccc2)nc2ccccc21,28,–,–,–,–,–,–,–,
CC(OC(=O)C1=COCCO1)C(=O)NC1CCCC(C)C1C (stereo unspecified),–,·,·,–,·,–,·,·,
